From PubChem BioAssay (NCATS)
Records with an inconclusive call do not appear. Active and inactive are the calls of the source. Calls follow the shape of the full dose curve.

Experiments:
[1] = Primary qHTS for inhibitors of SARS-S pseudo-typed particle cell entry (AID 1479145); also: nearly all actives have a fitted effect of over 45% in size
[2] = Primary qHTS for Huh7 cytotoxicity: counterscreen for inhibitors of MERS-S pseudotyped particle cell entry (AID 1479147); also: potency is read from the fitted curve at half-maximal effect
[3] = Primary qHTS for inhibitors of MERS-S pseudo-typed particle cell entry (AID 1479149); also: nearly all actives have a fitted effect of over 60% in size
[4] = Primary qHTS for Vero E6 cytotoxicity: counterscreen for inhibitors of SARS-S pseudo-typed particle cell entry (AID 1479150); also: potency is read from the fitted curve at half-maximal effect

Measured: Potency

COCC(=O)Nc1c(I)c(C(=O)NCC(O)CO)c(I)c(C(=O)N(C)CC(O)CO)c1I (centres undefined)
inactive: [1] | [2] | [3] | [4]

CCOC(=O)C1=C(C)NC(C)=C(C(=O)OC)C1c1cccc([N+](=O)[O-])c1 (centres undefined)
inactive: [1] | [2] | [3] | [4]

Cc1cc(NS(=O)(=O)c2ccc(N)cc2)nc(C)n1
inactive: [1] | [2] | [3] | [4]

CCC(C(=O)NC(=O)NC(C)=O)c1ccccc1 (centres undefined)
inactive: [1] | [2] | [3] | [4]

CCC1(C)CC(=O)NC1=O (centres undefined)
inactive: [1] | [2] | [3] | [4]

CCCc1nc(C(C)(C)O)c(C(=O)OCc2oc(=O)oc2C)n1Cc1ccc(-c2ccccc2-c2nn[nH]n2)cc1
inactive: [1] | [2] | [3] | [4]

O=C(O)[C@@H](O)[C@H](O)[C@H](O)[C@@H](O)C(=O)O
inactive: [1] | [2] | [3] | [4]

O=c1[nH]cnc2[nH]ncc12
inactive: [1] | [2] | [3] | [4]

CC(C)c1ccc2oc3nc(N)c(C(=O)O)cc3c(=O)c2c1
inactive: [1] | [3]
active: [2] 10 µM | [4] 7.94 µM

CC(C)C(=O)c1c(C(C)C)nn2ccccc12
inactive: [1] | [2] | [3] | [4]

CC(=O)OCC(COC(C)=O)OC(C)=O
inactive: [1] | [2] | [3] | [4]

CCCCC(=O)OCC(=O)[C@H]1[C@H](C)C[C@H]2[C@@H]3C[C@H](F)C4=CC(=O)C=C[C@]4(C)[C@@]3(F)[C@@H](O)C[C@@]21C
inactive: [1] | [2] | [3] | [4]

O=C(O)Cc1cccc2ccccc12
inactive: [1] | [2] | [3] | [4]

CC(C(=O)O)c1ccc(C(=O)c2ccccc2)s1 (centres undefined)
inactive: [1] | [2] | [3] | [4]

Nc1ccc(S(=O)(=O)Nc2ccnn2-c2ccccc2)cc1
inactive: [1] | [2] | [3] | [4]

CC(C)(O/N=C(\C(=O)N[C@@H]1C(=O)N2C(C(=O)[O-])=C(C[n+]3ccccc3)CS[C@H]12)c1csc(N)n1)C(=O)O
inactive: [1] | [2] | [3] | [4]

NC(=O)NC(=O)Cc1ccccc1
inactive: [1] | [2] | [3] | [4]

CC(=O)OCC(=O)[C@@]1(OC(C)=O)[C@@H](C)C[C@H]2[C@@H]3C[C@H](F)C4=CC(=O)C=C[C@]4(C)[C@@]3(F)[C@@H](O)C[C@@]21C
inactive: [1] | [2] | [3] | [4]

CCOC(=O)c1ccc(O)cc1
inactive: [1] | [2] | [3] | [4]

CC(C)Cn1cnc2c(N)nc3ccccc3c21
inactive: [1] | [2] | [3] | [4]

CCCc1nn(C)c2c(=O)[nH]c(-c3cc(S(=O)(=O)N4CCN(C)CC4)ccc3OCC)nc12
inactive: [1] | [2] | [3] | [4]

CCC1=C(C)CN(C(=O)NCCc2ccc(S(=O)(=O)NC(=O)NC3CCC(C)CC3)cc2)C1=O (centres undefined)
inactive: [1] | [2] | [3] | [4]

Cc1oc(=O)oc1CN1CCN(c2cc3c(cc2F)c(=O)c(C(=O)O)c2n3C(C)S2)CC1 (centres undefined)
inactive: [1] | [2] | [3] | [4]

COc1c2occc2cc2ccc(=O)oc12
inactive: [1] | [2] | [3] | [4]

COc1ccc2cccc(CCNC(C)=O)c2c1
inactive: [1] | [2] | [3] | [4]

COCCCOc1ccnc(CS(=O)c2nc3ccccc3[nH]2)c1C (centres undefined)
inactive: [1] | [2] | [3] | [4]

C=CCc1ccc(O)c(OC)c1
inactive: [1] | [2] | [3] | [4]

O=C(O)COc1nn(Cc2ccccc2)c2ccccc12
inactive: [1] | [2] | [3] | [4]

O=C(CS(=O)Cc1ccco1)NC/C=C\COc1cc(CN2CCCCC2)ccn1 (centres undefined)
inactive: [1] | [2] | [3] | [4]

NS(=O)(=O)c1cc(C2(O)NC(=O)c3ccccc32)ccc1Cl (centres undefined)
inactive: [1] | [2] | [3] | [4]

O=C(O)/C=C\C(=O)O
inactive: [1] | [2] | [3] | [4]

O=S(=O)(O)c1ccc2nc(-c3ccccc3)[nH]c2c1
inactive: [1] | [2] | [3] | [4]

C[N+]1(C)CCCC(OC(=O)C(O)(c2ccccc2)c2ccccc2)C1 (centres undefined)
inactive: [1] | [2] | [3] | [4]

CC(O)(P(=O)(O)O)P(=O)(O)O
inactive: [1] | [2] | [3] | [4]

CCN(Cc1ccncc1)C(=O)C(CO)c1ccccc1 (centres undefined)
inactive: [1] | [2] | [3] | [4]

Cn1c(=O)c2[nH]cnc2n(C)c1=O
inactive: [1] | [2] | [3] | [4]

CCOC(=O)c1ccccc1O
inactive: [1] | [2] | [3] | [4]

NCCNCCNCCN
inactive: [1] | [2] | [3] | [4]

Nc1c(I)cc(I)c(C(=O)N(CCC(=O)O)c2ccccc2)c1I
inactive: [1] | [2] | [3] | [4]

CCOc1cc(OCC)c(C(=O)CCC(=O)O)cc1OCC
inactive: [1] | [2] | [3] | [4]

O=C(CCOCCOCCOCCOCCC(=O)Nc1c(I)cc(I)c(C(=O)O)c1I)Nc1c(I)cc(I)c(C(=O)O)c1I
inactive: [1] | [2] | [3] | [4]

CCCCCC[C@@H](CCC)C(=O)O
inactive: [1] | [2] | [3] | [4]

CC1CCN(CCCC(=O)c2ccc(F)cc2)CC1
inactive: [1] | [2] | [3] | [4]

CNC[C@H](O)[C@@H](O)[C@H](O)[C@H](O)CO
inactive: [1] | [2] | [3] | [4]

C#CCN[C@@H]1CCc2ccccc21
inactive: [1] | [2] | [3] | [4]

CCCC(O)C(CC)CO (centres undefined)
inactive: [1] | [2] | [3] | [4]
